Rows were chosen to be rich in hits. Some 8.1% of all compounds tested hit in one or more screens of this group.
NOMO-1 viab: STK33 inhibitor candidate reducing NOMO-1 cell viability | NOMO-1 AML viability, CellTiter-Glo luminescence, 72 h | inhibition, % (no concentration beside the values) | 37,000 tested, 7.5% active | AID 2330; in the data active = inhibition above about 80%; inconclusive = no clear call, values can overlap the other calls
MITF inh: blocks MITF activity; TRPM1 promoter luciferase, luminescence, 24 h; 37,000 tested, 0.28% active; inhibition, % (test concentration not listed); in the data active = inhibition above about 85%; inconclusive = no clear call, values can overlap the other calls; inactive = below about 68%;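 also: human melanocyte line stably carrying TRPM1 promoter luciferase reporter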
Shh pathway inh: Sonic Hedgehog pathway inhibition; 22,000 tested, 2.1% active; inhibition, % (test concentration not listed); Shh-LIGHT2 Gli-luciferase reporter, 30 h;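 active = mean inhibition across valid replicates above about 65%, limit read from the data; inconclusive = mean under the limit, yet half or more replicates past it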;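 also: pathway switched on by Shh-conditioned medium diluted 1 in 25 in low serum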
Active calls of the source: *.

Screening Cc1noc(C)c1NC(=O)Nc1ccc2c(c1)CC(=O)N([C@@H](C)CO)C[C@H](C)[C@H](CN(C)Cc1ccc(-c3ccccc3)cc1)O2 returned NOMO-1 viab 99*, MITF inh 3 and Shh pathway inh 13.
CCCCC(=O)O[C@H]1CCC2C3CCc4cc(O)ccc4C3CC[C@@]21C (stereo not given in full) was read as NOMO-1 viab 54, MITF inh -24 and Shh pathway inh 61.
For CO[C@H]1C=C[C@@](C)(O)/C=C/C(=O)O[C@H](C)[C@@H](C)CC/C=C\1C the results were NOMO-1 viab 56, MITF inh 1 and Shh pathway inh 2.
Screening C[C@@H]1CN([C@@H](C)CO)C(=O)Cc2cc(NC(=O)Nc3ccc(C(F)(F)F)cc3)ccc2O[C@@H]1CN(C)Cc1ccc(Oc2ccccc2)cc1 returned NOMO-1 viab 128*, MITF inh 5 and Shh pathway inh 15.
`CCOc1ccccc1CNc1nc2nc(C)c(Cl)c(C)n2n1` gave NOMO-1 viab -10 and MITF inh -4.
For C[C@@H]1CN([C@@H](C)CO)C(=O)Cc2cc(NC(=O)CCC(F)(F)F)ccc2O[C@@H]1CN(C)S(=O)(=O)c1ccc(F)cc1 the results were NOMO-1 viab 24, MITF inh 7 and Shh pathway inh -18.
COc1ccc([N+](=O)[O-])cc1NC(=O)CCN1CCN(c2ccccc2OC)CC1 was read as NOMO-1 viab 27 and MITF inh -8.
C[C@@H]1CN([C@H](C)CO)C(=O)c2cccc(NC(=O)C3CCCCC3)c2O[C@@H]1CN(C)Cc1ccc(Oc2ccccc2)cc1 was read as NOMO-1 viab 25, MITF inh -2 and Shh pathway inh 12.
`CS(=O)(=O)N(CC(=O)NC1CCCCC1)c1ccc(F)c(Cl)c1` gave NOMO-1 viab -10 and MITF inh -14.
`Cc1noc(C)c1S(=O)(=O)Nc1cccc2c1O[C@@H](CN(C)S(=O)(=O)c1ccc(Cl)cc1)[C@@H](C)CN([C@H](C)CO)C2=O` gave NOMO-1 viab 15, MITF inh 7 and Shh pathway inh 67*.
C[C@H](CO)N1C[C@H](C)[C@H](CN(C)Cc2ccncc2)Oc2ccc(NC(=O)Nc3cccc4ccccc34)cc2C1=O was read as NOMO-1 viab 98* and MITF inh 7.
Screening Cc1ccc(N(CC(O)Cn2c3ccccc3c3ccccc32)S(C)(=O)=O)c(C)c1 (stereo not given) returned NOMO-1 viab 90* and MITF inh 4.
Screening Cc1ccc(S(=O)(=O)NC(C)C(=O)Nc2ccc(C)c(Cl)c2)cc1 (stereo not given) returned NOMO-1 viab 21 and MITF inh 7.
For O=S(=O)(NCc1ccccn1)c1ccc(Cl)c(Cl)c1Cl the results were NOMO-1 viab 5 and MITF inh -12.
For Cc1noc(C)c1S(=O)(=O)Nc1cccc2c1O[C@@H](CN(C)S(=O)(=O)c1ccccc1)[C@@H](C)CN([C@@H](C)CO)C2=O the results were NOMO-1 viab 9, MITF inh -7 and Shh pathway inh 28.
For O=C(O)c1ccc(NS(=O)(=O)c2cc3c4c(cccc4c2)C(=O)NC3=O)cc1 the results were NOMO-1 viab 140*, MITF inh 24 and Shh pathway inh 23.
`C[C@H](CO)N1C[C@H](C)[C@H](CN(C)S(=O)(=O)c2ccc(F)cc2)Oc2ccc(NC(=O)Nc3ccc(C(F)(F)F)cc3)cc2CC1=O` gave NOMO-1 viab 119*, MITF inh 68 and Shh pathway inh 56.
For CC[n+]1c(C=C2C=C(C)CC(C)(C)C2)oc2ccccc21 the results were NOMO-1 viab 115* and MITF inh 28.
CC(NS(=O)(=O)c1ccc(Cl)cc1)C(=O)Nc1ccccc1Sc1ccccc1 (stereo not given) was read as NOMO-1 viab 41 and MITF inh 8.
Screening O=C(c1ccc(F)cc1)C1CCN(CCn2c(=O)[nH]c3ccccc3c2=O)CC1 returned NOMO-1 viab 7, MITF inh -1 and Shh pathway inh 17.
`Cn1c(SCC(=O)Nc2ccc(Cl)cc2)nnc1-c1ccc(Cl)c(Cl)c1` gave NOMO-1 viab 48 and MITF inh 26.
For CC(C)(C)c1ccc2cc(C#N)c(C#N)cc2c1 the results were NOMO-1 viab 140*, MITF inh 5 and Shh pathway inh -23.
Screening C=C(C(=O)O[C@H]1C/C(C)=C\CC/C(CO)=C\[C@H]2OC(=O)C(=C)[C@H]12)C(O)CO (stereo not given in full) returned NOMO-1 viab 19, MITF inh -33 and Shh pathway inh 18.
CC1(C)CC[C@]2(C(=O)O)CC[C@]3(C)C(=CCC4[C@@]5(C)C[C@@H](O)[C@H](O)[C@@](C)(CO)C5CC[C@]43C)[C@@H]2[C@@H]1O (stereo not given in full) was read as Shh pathway inh -8.
N#CC(C(=O)c1cccc(C(F)(F)F)c1)=C1SCCCCS1 was read as NOMO-1 viab 57, MITF inh -38 and Shh pathway inh -17.
For Cc1ccc(C(=O)c2coc3ccc(O)cc23)o1 the results were NOMO-1 viab 41, MITF inh 26 and Shh pathway inh -30.
COCCCN1C(=O)c2oc3ccc(Br)cc3c(=O)c2C1c1cccc([N+](=O)[O-])c1 (stereo not given) was read as NOMO-1 viab -11 and MITF inh 13.
For CN[C@H]1CC[C@@H](c2ccc(Cl)c(Cl)c2)c2ccccc21 the results were NOMO-1 viab 107* and MITF inh 7.
Cc1ccc(NC(=O)CSc2nnc(-c3ccc(Cl)c(Cl)c3)n2C)cc1C was read as NOMO-1 viab 2 and MITF inh -17.
`C[C@@H]1CN([C@@H](C)CO)C(=O)c2cccc(NC(=O)c3cnccn3)c2O[C@@H]1CN(C)Cc1ccncc1` gave NOMO-1 viab 3, MITF inh 0 and Shh pathway inh 4.
Screening C[C@@H]1CN([C@H](C)CO)C(=O)c2cc(NC(=O)NC3CCCCC3)ccc2O[C@H]1CN(C)Cc1ccc(Oc2ccccc2)cc1 returned NOMO-1 viab inconclusive and MITF inh 2.
`C[C@H](CO)N1C[C@H](C)[C@H](CN(C)Cc2ccc(C(=O)Nc3ccccc3N)cc2)Oc2ccc(NC(=O)C3CCCCC3)cc2CC1=O` gave NOMO-1 viab 141* and MITF inh 15.
Cc1cc(C)c2c(c1C(=O)Nc1cccc(C(F)(F)F)c1)CC(C)(C)C2=O was read as NOMO-1 viab 75, MITF inh 60 and Shh pathway inh 86*.
`CCCc1ccc(O)c(N)c1` gave NOMO-1 viab 124*, MITF inh 15 and Shh pathway inh 26.
`Cc1ccc(S(=O)(=O)N(C)C[C@@H]2Oc3c(NC(=O)Nc4ccccc4)cccc3C(=O)N([C@H](C)CO)C[C@@H]2C)cc1` gave NOMO-1 viab 47, MITF inh 32 and Shh pathway inh 121*.
Screening CCCC(NS(=O)(=O)c1ccc(C)cc1)C(=O)O (stereo not given) returned NOMO-1 viab 0 and MITF inh -12.
`CN1C(=O)C(CC(=O)Nc2ccc(Cl)cc2)N(Cc2ccco2)C1=S` (stereo not given) gave NOMO-1 viab 152* and MITF inh 15.

Assay outcomes (PubChem)
